Source: the supplement of paper PMC9262897, “Low-cost anti-mycobacterial drug discovery using engineered E. coli” (Nature Communications, 2022)
Counter-ions that a name gives are not always drawn. ± gives the standard deviation of the averaged measurements.

Key:
Test in all cases: growth (OD600 after 10 h); higher = more growth (less inhibition)
[1] = tested on: E. coli TESEC Alr+ wild-type control; conditions: compound 0.1 mM; raw OD600 reference: median of DMSO wells 0.241, cell-free background 0.041
Experimental: (§1)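 TESEC Mtb Alr E. coli, or the Alr+ wild-type control, in 384-well plates with Prestwick library compounds at 0.1 mM and 1% DMSO, across arabinose induction levels of 1E3 to 1E7 nM. Growth is read as OD600 after 10 h at 37 °C in triplicate biological replicates.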

E. coli TESEC Mtb Alr [2] = conditions: compound 0.1 mM
Experimental: as §1

E. coli TESEC Mtb Asd = conditions: compound 0.1 mM
Experimental: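 TESEC E. coli strains in which the native enzyme is deleted and replaced by arabinose-inducible Mtb Asd, DapB, CysH or TrpD, each grown in its selective medium. Strains were screened against the Prestwick library at 0.1 mM and 1% DMSO in 384-well format at low and high arabinose induction. Growth is read as OD600 after 10 h in triplicate.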

[3] = tested on: E. coli TESEC Alr+ wild-type control; conditions: compound 0.1 mM; raw OD600 reference: median of DMSO wells 0.49, cell-free background 0.052
Experimental: (§2)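 TESEC Mtb Alr E. coli (ΔaraC ΔtolC ΔentC Δalr ΔdadX, arabinose-inducible Mtb Alr) or the Alr+ wild-type control strain, grown in defined M9-fructose medium without D-alanine in 96-well plates with Prestwick library compounds at 0.1 mM and 1% DMSO. Low Alr induction is 0.1 µM arabinose and high induction is 10 mM arabinose.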

E. coli TESEC Mtb Alr [4] = conditions: compound 0.1 mM; remark: listed apart in the source
Experimental: as §2

[5] = arabinose 1000 nM, raw OD600 reference: median of DMSO wells 0.294, cell-free background 0.041
[6] = arabinose 10000 nM, raw OD600 reference: median of DMSO wells 0.264, cell-free background 0.041
[7] = arabinose 100000 nM, raw OD600 reference: median of DMSO wells 0.201, cell-free background 0.041
[8] = arabinose 1000000 nM, raw OD600 reference: median of DMSO wells 0.193, cell-free background 0.041
[9] = arabinose 10000000 nM, raw OD600 reference: median of DMSO wells 0.146, cell-free background 0.041
[10] = arabinose induction (level): High, raw OD600 reference: median of DMSO wells 0.331, cell-free background 0.041
[11] = arabinose induction (level): Low, raw OD600 reference: median of DMSO wells 0.417, cell-free background 0.041
[12] = arabinose 100 nM, raw OD600 reference: median of DMSO wells 0.413, cell-free background 0.052
[13] = arabinose 10000000 nM, raw OD600 reference: median of DMSO wells […], cell-free background 0.052

SMILES | growth [1] | growth (E. coli TESEC Mtb Alr [2]; [5]) | growth (E. coli TESEC Mtb Alr [2]; [6]) | growth (E. coli TESEC Mtb Alr [2]; [7]) | growth (E. coli TESEC Mtb Alr [2]; [8]) | growth (E. coli TESEC Mtb Alr [2]; [9]) | growth (E. coli TESEC Mtb Asd; [10]) | growth (E. coli TESEC Mtb Asd; [11]) | growth [3] | growth (E. coli TESEC Mtb Alr [4]; [12]) | growth (E. coli TESEC Mtb Alr [4]; [13])
NCCc1cc[nH]n1 [Betazole hydrochloride] | 0.25 ± 0.0071 | 0.254 ± 0.06 | 0.259 ± 0.014 | 0.2 ± 0.03 | 0.1943 ± 0.00064 | 0.14 ± 0.0021 | 0.279 ± 0.0079 | 0.379 ± 0.081 | 0.494 ± 0.066 | 0.408 ± 0.013 | 0.305 ± 0.067
CCc1cc(Cl)c(OC)c(C(=O)NC[C@@H]2CCCN2CC)c1O [S(-)Eticlopride hydrochloride] | 0.191 ± 0.013 | 0.242 ± 0.024 | 0.271 ± 0.0095 | 0.17 ± 0.0077 | 0.122 ± 0.0019 | 0.163 ± 0.0043 | 0.189 ± 0.015 | 0.356 ± 0.07 | 0.567 ± 0.012 | 0.399 ± 0.0083 | 0.272 ± 0.021
Nc1nc(=S)c2ncn([C@@H]3O[C@H](CO)[C@@H](O)[C@H]3O)c2[nH]1 [Thioguanosine] | 0.0575 ± 0.0014 | 0.0503 ± 0.0022 | 0.0465 ± 0.00055 | 0.0493 ± 0.00055 | 0.0474 ± 0.00055 | 0.05337 ± 0.00021 | 0.209 ± 0.0071 | 0.127 ± 0.014 | 0.349 ± 0.02 | 0.225 ± 0.028 | 0.0964 ± 0.0089
COc1ccc(C(=O)NCc2ccc(OCCN(C)C)cc2)cc1OC [Itopride] | 0.241 ± 0.0038 | 0.298 ± 0.0084 | 0.268 ± 0.011 | 0.229 ± 0.029 | 0.176 ± 0.0056 | 0.159 ± 0.0051 | 0.303 ± 0.083 | 0.365 ± 0.11 | 0.475 ± 0.063 | 0.407 ± 0.015 | 0.349 ± 0.0081
CC(=O)OC[C@H]1O[C@@H]([S-])[C@H](OC(C)=O)[C@@H](OC(C)=O)[C@@H]1OC(C)=O.CCP(CC)CC.[Au+] [Auranofin] | 0.0481 ± 0.0033 | 0.04847 ± 0.00021 | 0.0451 ± 0.00026 | 0.0634 ± 0.012 | 0.0436 ± 0.00056 | 0.0467 ± 0.00053 | 0.0525 ± 0.0026 | 0.0514 ± 0.0016 | 0.059 ± 0.00026 | 0.0775 ± 0.008 | 0.056 ± 0.00069
N=c1nc(N2CCCCC2)cc(N)n1O [Minoxidil] | 0.244 ± 0.0093 | 0.28 ± 0.0067 | 0.247 ± 0.014 | 0.225 ± 0.0082 | 0.166 ± 0.0034 | 0.148 ± 0.0099 | 0.371 ± 0.048 | 0.384 ± 0.054 | 0.45 ± 0.038 | 0.406 ± 0.0072 | 0.379 ± 0.034
NS(=O)(=O)c1cc2c(cc1C(F)(F)F)NCNS2(=O)=O [Hydroflumethiazide] | 0.2612 ± 0.002 | 0.296 ± 0.0066 | 0.262 ± 0.01 | 0.239 ± 0.011 | 0.1758 ± 0.0006 | 0.147 ± 0.0041 | 0.388 ± 0.036 | 0.442 ± 0.06 | 0.455 ± 0.035 | 0.406 ± 0.013 | 0.32 ± 0.053
CC[C@]12CCCN3CCc4c(n(c5ccccc45)C(=O)C1)[C@@H]32 [Eburnamonine (-)] | 0.182 ± 0.0061 | 0.238 ± 0.0081 | 0.257 ± 0.0031 | 0.144 ± 0.0086 | 0.124 ± 0.004 | 0.135 ± 0.0057 | 0.119 ± 0.0043 | 0.27 ± 0.095 | 0.544 ± 0.059 | 0.393 ± 0.012 | 0.277 ± 0.015
CCOC(=O)[C@H](CCc1ccccc1)N[C@@H](C)C(=O)N1[C@H](C(=O)O)C[C@@H]2CCC[C@@H]21 [Ramipril] | 0.22 ± 0.014 | 0.292 ± 0.004 | 0.288 ± 0.01 | 0.19 ± 0.011 | 0.217 ± 0.004 | 0.14 ± 0.0088 | 0.253 ± 0.065 | 0.365 ± 0.092 | 0.586 ± 0.011 | 0.42 ± 0.0058 | 0.295 ± 0.022
